Test results taken from PubChem BioAssay AID1259343 (VanderVen Lab, College of Veterinary Medicine, Cornell …, 2017).
Screen size: about 6,200 compounds; about 2,900 (47%) were called active. The set was probably picked from earlier hits. Some of the results follow. A number with no mark means an inactive call. No stated cut-off is given here; in the data, active means inhibition above about 50%; inactive means the rest.

Assay: Mycobacterium tuberculosis growth inhibition, primary screen (AID 1259343)
Conditions: inhibition: at 10 µM, active compounds read high; outcome: 10 uM
In the case of `O=C(C1CCCC1)N1CCN(c2nc(-c3ccccc3Cl)nc3cc(Cl)ccc23)CC1`, the inhibition is reported as 24.6%.
In the case of `O=C(CCl)Nc1ccc(Oc2ccc(Br)cc2)cc1`, the inhibition is reported as 18.2%.
`Cc1ncc(COc2ccc(-c3ccc(C#N)cc3)cc2)s1` gave an inhibition of 43.5%.
`COc1ccc(OCCSC2=Nc3ccccc3C3CC=NN23)cc1` (stereo not drawn) showed an inhibition of 45.9%.
In the case of `COc1ccc(CC(=O)Nc2cc(C)nn2-c2nc(C)c(C)c(=O)[nH]2)cc1OC`, the inhibition is reported as 100% (active).
Compound `N#Cc1c(F)cccc1NCCNc1nc2ccccc2o1` has an inhibition of -5.14%.
Compound `N#Cc1ccc(NC(=O)NCc2cccs2)cc1Cl` has an inhibition of 48.4%.
`O=C1C=CC(=O)N1c1cc(Cl)c(Cl)cc1Cl` gave an inhibition of 11.4%.
For `O=C(NCCCOCc1ccccc1)c1cc(Cl)c[nH]1`, the inhibition was 77.7% (active).
In the case of `O=C(NCCOc1cc(N2CCCCC2)ncn1)Nc1ccccc1Cl`, the inhibition is reported as 56% (active).
Work on `Cc1sc2nc(CSc3ccc(Br)cc3)nc(-n3ccnc3)c2c1C` yielded an inhibition of -19.2%.
For `OC(c1cccc(F)c1)c1ncc(-c2ccc(C(F)(F)F)cc2)[nH]1` (stereo not drawn), the inhibition was 19%.
For `CCCc1cc(=O)[nH]c(-n2nc(C)cc2NC(=O)c2cccc(Cl)c2)n1`, the inhibition was 101% (active).
For `COc1cccc(Nc2nc(C(N)Cc3ccc(F)cc3)cs2)n1` (stereo not drawn), the inhibition was 86.6% (active).
`NC(Cc1ccc(C(F)(F)F)cc1)c1csc(Nc2ncccn2)n1` (stereo not drawn) showed an inhibition of 29.2%.
With `CC(C)n1ncc2cc(N)cnc21` the inhibition was 83.8% (active).
In the case of `COCC(=O)Nc1nc2ccccc2n1C1CCCCC1`, the inhibition is reported as 14.7%.
In the case of `Cc1ccc(-c2nc(CN3CCc4ccccc4C3)co2)c(C)c1`, the inhibition is reported as 27.7%.
`Oc1cccc(/C=N\Nc2cc(N3CCCC3)nc(N3CCCC3)n2)c1` showed an inhibition of 14%.
Compound `O=[N+]([O-])c1ccc(C2SCCS2)cc1` has an inhibition of -11.2%.
In the case of `COCCCNc1ncnc2c1c(-c1ccccc1)cn2-c1ccc(F)cc1`, the inhibition is reported as 98.3% (active).
Compound `CCOC(=O)C1=C(COC(=O)c2ccc([N+](=O)[O-])s2)NC(=O)NC1C` (stereo not drawn) has an inhibition of 21.7%.
Compound `O=C(Cc1cc(-c2ccc(Cl)cc2)on1)NCCC1=CCCCC1` has an inhibition of 37.4%.
In the case of `CC(C)OC(=O)c1ccc(NC(=O)CCCC(=O)O)cc1`, the inhibition is reported as 50.8% (active).
For `CC1(C)C(=O)C=C[C@@]2(C)C1C[C@@H](O)[C@]1(C)C2CC[C@@]2(C)[C@H](c3ccoc3)OC(=O)[C@H]3O[C@]321` (stereo partly drawn), the inhibition was 67% (active).
Work on `CC(=O)c1cc(Cl)ccc1OCC(=O)Nc1ccc(C)cc1Br` yielded an inhibition of 29.6%.
Work on `Oc1c(N=Nc2ccccc2)cc2c3c1CCCN3CCC2` yielded an inhibition of 16.8%.
In the case of `CN(Cc1ccc(F)cc1)C(=O)NCc1ccc2c(c1)OCO2`, the inhibition is reported as 67.4% (active).
With `O=C(N1CCc2ccccc2C1)N1c2ccccc2Sc2ccccc21` the inhibition was -20%.
For `CN=c1scc(-c2ccc(OC)cc2)n1N=Cc1cc(Br)c(O)c(OC)c1`, the inhibition was 97.6% (active).
`O=C(NCCC12CC3CC(CC(C3)C1)C2)C12CC3CC(CC(C3)C1)C2` showed an inhibition of -25.6%.
With `CC(C)(C)c1ccc(-c2nnc(SCC(N)=O)o2)cc1` the inhibition was 98.8% (active).
In the case of `Cc1occc1C(=O)N1CCCC(C(=O)c2ccc(Oc3ccccc3)cc2)C1` (stereo not drawn), the inhibition is reported as 17%.
Work on `C=CCN=c1scc(-c2ccc(C)c(C)c2)n1N=Cc1cccnc1` yielded an inhibition of -28%.
For `CCc1ccc(CN(C)Cc2nc(COc3ccccc3)no2)nc1`, the inhibition was 93.7% (active).
`CCOc1cc(Cl)ccc1NC(=O)Nc1cccnc1` showed an inhibition of 32%.
In the case of `CC(C)NC(=O)c1ccc(-c2ccc([N+](=O)[O-])cc2Cl)o1`, the inhibition is reported as 37.9%.
With `CC(Cc1ccco1)NC(=O)c1cc2c(s1)CCC2` (stereo not drawn) the inhibition was 93.1% (active).
Compound `O=c1nc(SCc2ccc(C(F)(F)F)cc2)nc2ccccn12` has an inhibition of -29.6%.
Work on `Cc1[nH]c2ccccc2c1C(c1cccnc1)c1c(C)[nH]c2ccccc12` yielded an inhibition of 45.9%.
With `O=C1c2ccccc2-c2nc3nonc3nc21` the inhibition was 103% (active).
In the case of `CNc1nc(C)c(C(=O)c2ccc(C)cc2)s1`, the inhibition is reported as 86.1% (active).
In the case of `Cc1ccccc1N1CCN(Cc2ccc(C#CCO)s2)C(C)C1` (stereo not drawn), the inhibition is reported as 76.9% (active).
`O=[N+]([O-])c1cc(S(=O)(=O)Oc2cccc(Cl)c2Cl)ccc1Cl` showed an inhibition of -21.3%.
In the case of `O=S(=O)(Nc1ccc(Br)cn1)c1ccc(Cl)cc1`, the inhibition is reported as 77.7% (active).
With `CCOc1ccc(C(=O)Nc2cc(C)nn2-c2nc(C)c(C)c(=O)[nH]2)cc1OCC` the inhibition was 98.7% (active).
In the case of `Cc1sc2nc[nH]c(=S)c2c1-c1ccccc1`, the inhibition is reported as 87.7% (active).
Work on `COc1cccc(C(=O)Nc2cc(C)nn2-c2nc(C)c(C)c(=O)[nH]2)c1OC` yielded an inhibition of 7.56%.
For `Fc1ccc(NN=Cc2ccc(F)c(F)c2)c(F)c1`, the inhibition was 40.3%.
`Fc1ccc(Br)cc1C1Nc2cccc3cccc(c23)N1` showed an inhibition of 14.4%.
`O=C(CCc1nnc(CCC2CCCCC2)o1)NCCc1cccnc1` gave an inhibition of 41%.
For `Cc1cc(C(=O)NC(C)Cc2ccc(Br)cc2)on1` (stereo not drawn), the inhibition was 55.5% (active).
In the case of `BrC12CC3CC(C1)CC(c1nnc(-c4ccco4)o1)(C3)C2`, the inhibition is reported as 23.4%.
With `COc1ccc(N=Cc2c(NCCO)nc3c(C)cccn3c2=O)cc1` the inhibition was 75.7% (active).
For `c1nc(NC2CCCCCC2)c2c3c(sc2n1)CCC3`, the inhibition was 68% (active).
In the case of `Cc1cc(NC(=O)c2cccc(F)c2)n(-c2nc3c(c(=O)[nH]2)CCC3)n1`, the inhibition is reported as 101% (active).
`N#Cc1cnc(N(Cc2cccc(O)c2)CC2CC2)c(Cl)c1` gave an inhibition of -4.43%.
For `Cc1cc(NC(=O)c2cccc(C(F)(F)F)c2)n(-c2nc(C)c(C)c(=O)[nH]2)n1`, the inhibition was 33.9%.
With `CCOc1cc(C=CC(=O)c2ccc(Cl)cc2)ccc1O` the inhibition was 54% (active).
Compound `CC(C)Cn1c(-c2ccco2)nc2c(c(=O)c3ccccc3n2C)c1=O` has an inhibition of -27.4%.
For `Cc1ccc(N=C2NN=C(c3cc(F)ccc3F)CS2)c(C)c1`, the inhibition was 31.9%.
With `O=C(NCCc1ccc(Cl)cc1)N1CCN(c2ccccc2)CC1` the inhibition was 13.3%.
With `O=[N+]([O-])c1cc(NC(=S)NC2CCCCC2)ccc1Cl` the inhibition was 99.3% (active).
In the case of `O=S(=O)(NCC1(c2ccccc2)CC1)N1CCCCCC1`, the inhibition is reported as 16.5%.
`c1csc(-c2nc(CSc3ncnc4sccc34)co2)c1` gave an inhibition of 24.4%.
For `CN=c1scc(-c2cccc(Br)c2)n1N=Cc1ccncc1`, the inhibition was 13.7%.
For `Cc1cc(NC(=O)c2ccc(F)c(F)c2)n(-c2nc3c(c(=O)[nH]2)CCC3)n1`, the inhibition was -20.9%.
In the case of `Cc1nonc1C(=O)N1CCCC(C(=O)c2ccc(Oc3ccccc3)cc2)C1` (stereo not drawn), the inhibition is reported as 13.8%.
For `Fc1ccccc1Cc1noc(CN2CCN(c3nc4ccccc4s3)CC2)n1`, the inhibition was 60.6% (active).
Work on `CC(C)Nc1ncccc1C(=O)NCCc1cccc(Cl)c1` yielded an inhibition of 15.2%.
With `CC(C)(C)OC(=O)CSc1ncnc2sc3c(c12)CCCC3` the inhibition was 75.3% (active).
With `CC(NC(=O)c1ccc(C(F)(F)F)cc1)c1ccco1` (stereo not drawn) the inhibition was 62.5% (active).
In the case of `Fc1cccc(-c2nnn(CCc3ccccn3)n2)c1`, the inhibition is reported as 65.1% (active).
For `O=S(=O)(/C=C/c1ccccc1)Nc1ccccc1C(F)(F)F`, the inhibition was 78.4% (active).
For `O=C(CCN1CCCCC1c1cccnc1)Nc1nc2ccccc2s1` (stereo not drawn), the inhibition was 35.6%.
In the case of `Cc1cc(NC(=O)CN2CCN(CC3CCCO3)CC2)ccc1Cl` (stereo not drawn), the inhibition is reported as 66.5% (active).
`COC(=O)[C@H]1[C@H]2C[C@@H]3c4[nH]c5cc(OC)ccc5c4CCN3C[C@H]2C[C@@H](OC(=O)c2cc(OC)c(OC)c(OC)c2)[C@@H]1OC` showed an inhibition of 45.9%.
For `CCc1ccc(C(=O)NCc2cccc(C(=O)Nc3ccncc3)c2)o1`, the inhibition was 51.8% (active).
For `CCOC(=O)c1nn(-c2cccc(C)c2)c(=O)c2c(N)scc12`, the inhibition was 89.5% (active).
Work on `Cc1nnsc1C(=O)Nc1ccc(C(=O)OC2CCCC2)cc1` yielded an inhibition of -6.8%.
Work on `CCCCC/C=C\C/C=C\C/C=C\CCCCC(=O)N1CCN(Cc2cc(=O)c(OCc3cccc(F)c3)co2)CC1` yielded an inhibition of 16.1%.
For `CC(C)Oc1ccc(CNC(=O)c2cc(Cl)ccc2F)cn1`, the inhibition was -0.38%.
In the case of `CN(Cc1cccc(C#N)c1)C(=O)c1cc2c(s1)CCCCCC2`, the inhibition is reported as 30.1%.
In the case of `Cc1nc(C2(NC(=O)c3ccc4c(c3)OCCCO4)CCCCC2)no1`, the inhibition is reported as 5.32%.
For `Cc1c(C(=O)OCC(C)C)[nH]c2c1C(=O)CCC2`, the inhibition was 60.5% (active).
For `Clc1cccc(CN2CCCC(Nc3ccccc3)C2)c1` (stereo not drawn), the inhibition was 59.2% (active).
`C#CCN(CC=C)Cc1nc(-c2ccc(Cl)cc2)oc1C` showed an inhibition of 14.8%.
With `CCc1ccc(C2C=C(c3ccc(F)cc3)Nc3nnnn32)cc1` (stereo not drawn) the inhibition was 80.2% (active).
In the case of `N#CCc1cccc(C(=O)Nc2cc(F)cc(N3CCCC3)c2)c1`, the inhibition is reported as 84.4% (active).
For `NC(=S)NN=Cc1c[nH]c2ccccc12`, the inhibition was “inactive”.
With `CCc1ccc(Nc2nnc(SCC(=O)NC3CCCC3)s2)cc1` the inhibition was 100% (active).
For `O=S(=O)(CCN1CCc2ccccc2C1)Oc1ccc(Br)cc1`, the inhibition was 98.6% (active).
For `Cc1ccc2nc(-c3ccccn3)c(NC(C)(C)CC(C)(C)C)n2c1`, the inhibition was 101% (active).
In the case of `CCc1cc(C(=O)O)c(NC(=O)c2ccccc2C)s1`, the inhibition is reported as 18.1%.
For `Fc1cccc(-c2nc3c(NCc4ccccc4)nccc3[nH]2)c1`, the inhibition was 58.3% (active).
Work on `COCCNC(=S)NN=Cc1cccs1` yielded an inhibition of 38.1%.
With `CCc1ccc(-c2csc(N)n2)s1` the inhibition was 76.7% (active).
In the case of `CCCc1c(C(=O)O)c(C2CC2)nn1-c1ccc(OC)cc1`, the inhibition is reported as 17.7%.
With `CCNC(=O)NC(=O)C(C)Sc1nnc(Nc2ccc(C)cc2)s1` (stereo not drawn) the inhibition was 99.2% (active).
With `CCCc1ccc(C(O)c2ncc(-c3ccccc3C)[nH]2)cc1` (stereo not drawn) the inhibition was 78% (active).
In the case of `O=C(CSc1ncnc2c1nnn2Cc1ccccc1)OCc1ccccc1`, the inhibition is reported as -35.2%.
Work on `COc1ccc(-c2cc(CNC(=O)C3CC3)no2)cc1` yielded an inhibition of 30.7%.
With `COc1cc(NC(=O)c2ccc(C)o2)cc(OC)c1` the inhibition was 81.4% (active).
